HepG2 viability: kills HepG2 cells in TGF-b inhibitor counter-screen. HepG2 CAGA-GFP viability, ATP luminescence, 18 h. Potency, µM (series often up to 46.1 µM), for inactives: at the top dose activity change, negative = cytotoxicity, usual class: cytotoxic. actives 0.76% (n = 410,000). AID 588856
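HepG2 CAGA-GFP cells (1000/well, DMEM with 1% FBS) received compound, then TGF-beta at 500 pg/mL final, and were incubated 18 hours at 37 degrees C. Viability was read by CellTiter-Glo luminescence. Media-only wells were set as complete cell-killing and DMSO as no toxicity.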
TDP1 cell noCPT: qHTS for Inhibitors of human tyrosyl-DNA phosphodiesterase 1 (TDP1): qHTS in cells in absence of CPT; Potency, µM (doses to about 46.2 µM), for inactives: at the highest dose activity change, negative = growth inhibition, most hits filed as inhibitors; DT40 Tdp1-/- hTDP1 cells, no CPT, ATP luminescence, 48 h; actives 15% (n = 420,000); also: % is scaled to controls: 0 for no effect and ±100 for the full control effect; nearly all actives have a fitted effect of over 55% in size
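Chicken DT40 Tdp1-/- cells stably complemented with human TDP1 were seeded at 400 cells/well with DMSO in place of 20 nM camptothecin. After compound pinning, cells grew at least 48 hr at 37 °C; viability read by CellTiter-Glo luminescence.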
HT1080-NT tox: kills 2HG-producing HT-1080-NT fibrosarcoma cells; HT-1080-NT fibrosarcoma viability, CellTiter-Glo ATP luminescence, 48 h; Potency, µM (doses to about 46.1 µM), for the others: at the top dose activity, negative = less viability, most hits filed as cytotoxic; actives 1.6% (n = 360,000);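 also: NT is the 2HG producing partner of a matched IDH1 knockdown line; 0% = DMSO-treated cells and -100% = media-only wells without cells; nearly all actives have a fitted effect of over 55% in size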
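Fibrosarcoma NT cells, 750 per well in 5% FBS RPMI, were exposed to compound for 48 hours. Viability: CellTiter-Glo luminescence.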
TGFb SMAD3 inh: blocks TGF-b signaling. HepG2 CAGA-GFP TGF-b/SMAD3 reporter, GFP fluorescence, 18 h; TGF-beta stimulated, 500 pg/mL final. Potency, µM (series often up to 46.1 µM), for inactives: top-dose activity, negative = inhibition, actives largely listed as inhibitors. actives 1.2% (n = 410,000); also: % is scaled to controls: 0 for no effect and ±100 for the full control effect; nearly all actives have a fitted effect of over 65% in size
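HEPG2 CAGA-GFP cells (1000/well, DMEM with 1% FBS) were pre-incubated 2 h at 37 degrees C, given compound by pin tool, then stimulated with TGF-beta at 500 pg/mL final for 18 h before per-cell GFP fluorescence imaging.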
HT1080 IDH1KD tx: toxicity to HT-1080 IDH1 knockdown cells (counter line) | Potency, µM (top dose mostly 46.1 µM), for the others: top-dose activity, negative = toxicity, usual class: cytotoxic | AID 686971 | actives 2% (n = 360,000) | HT-1080 IDH1 knockdown viability, ATP luminescence, 48 h;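 also: 0% = DMSO wells and -100% = cell-free medium wells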
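% activity derives from luminescence (CellTiter-Glo), normalised to DMSO and no-cell wells. HT-1080-IDH1KD cells, 750/well, had 48 h compound exposure at 37 °C.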
DT40 TDP1 CPT: DT40-hTDP1 cell growth loss with CPT. chicken DT40 Tdp1-/-;hTDP1 cells + 20 nM CPT, ATP luminescence, 48 h. Potency, µM (highest dose often 46.2 µM), without a hit: at the top dose activity change, negative = growth inhibition, actives largely listed as inhibitors. actives 12% (n = 420,000). AID 686979; also: % is scaled to controls: 0 for no effect and ±100 for the full control effect; nearly all actives have a fitted effect of over 55% in size
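Chicken DT40 Tdp1-/- cells stably complemented with human TDP1 were seeded at 400 cells/well in medium containing 20 nM camptothecin, exposed to pin-transferred compounds, and grown at 37 °C for at least 48 hr. Viability was read as ATP luminescence.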
Numbers without * were called inactive; ? = inconclusive; nt = not tested or not shown; ! = a repeat was not active. An excerpt weighted towards active compounds, which were near 17% of everything screened. Calls follow the shape of the dose curve; as a rule, active = well fitted curve in the direction sought with a large enough effect; inconclusive = small, poorly fitted or top-dose-only effect, or another doubt; inactive = no such curve, though single readings can be large; an effect the other way counts as inactive or inconclusive. Potency is read from the fitted curve at half-maximal effect.

SMILES | HepG2 viability | TDP1 cell noCPT | HT1080-NT tox | TGFb SMAD3 inh | HT1080 IDH1KD tx | DT40 TDP1 CPT
C[C@H](CO)N1C[C@H](C)[C@@H](CN(C)Cc2ccccc2)Oc2c(NC(=O)c3ccncc3)cccc2C1=O | -27% | 23µM* | 4% | -14% | 6% | ?
O=C(O)c1[nH]c(=O)[nH]c(=O)c1F | 11% | 12µM* | -12% | 8% | ? | 12µM*
COC(=O)[C@H]1[C@H]2C[C@@H]3c4[nH]c5cc(OC)ccc5c4CCN3C[C@H]2C[C@@H](OC(=O)/C=C/c2cc(OC)c(OC)c(OC)c2)[C@@H]1OC | 5% | 13µM*! | ? | 3% | ? | ?
COc1cc(OC)c2c(c1)OC(c1ccc(OC)c(OC)c1)C(O)C2 (configuration not stated) | nt | -26% | nt | nt | nt | -29%
Oc1c(Br)cc(-c2ccccc2)cc1Br | 3% | -23% | -1% | 4% | 1% | -10%
O=C1NCN(c2ccccc2)C12CCN(C(c1cc3ccccc3o1)c1nnnn1C1CCCC1)CC2 (configuration not stated) | 0% | ? | ? | ? | ? | ?
O=C(NCC1=C(c2cccc3ccccc23)C[C@@H]2CC[C@H]1N2Cc1ccco1)c1ccc([N+](=O)[O-])cc1 | -41% | 18µM* | ? | ? | ? | 21µM*
C#CCN1C(=O)C2(C(C#N)=C(N)OC(C)=C2C(=O)OCc2ccccc2)c2ccccc21 (configuration not stated) | -29% | 23µM* | 0% | 0% | -23% | ?
COc1ccccc1OCCCn1cc(C(=O)c2ccco2)c2ccccc21 | -11% | ? | -2% | ? | -8% | 18µM*
CCCCCCn1c(=O)c(C(=O)Nc2ncccc2C)c(O)c2ccccc21 | -22% | 1.6µM* | ? | 9% | ? | 4.1µM*
[Cl-].[Cl-].[Hg+2] | nt | 0.34µM* | nt | nt | nt | 0.75µM*
Cn1c(=O)oc2cc(S(=O)(=O)N3CCCC(C(=O)N4CCN(c5ccc(Cl)cc5)CC4)C3)ccc21 (configuration not stated) | -1% | 1.3µM* | nt | ? | nt | 5.2µM*
Cc1nc2cc(C(F)(F)F)ccc2n1C1CCN(Cc2nnnn2Cc2cccs2)CC1 | -24% | 16µM* | -12% | -3% | -23% | 16µM*
O=c1[nH]c(O)c(C=NC2CCCCC2)c(=O)[nH]1 | 0.63µM* | 1% | 5% | 5% | -1% | 1%
O[N+]1=CC=CCC1=S.On1ccccc1=S.[Zn] | nt | 0.15µM* | nt | nt | nt | 0.033µM*
CCOc1ccc(Cl)cc1CNCCc1ccc(F)cc1 | -39% | 16µM* | ? | -26% | -25% | 21µM*
O=S1(=O)N(Cc2ccccc2)CCCN1Cc1cccc(Cl)c1 | -38% | ? | nt | -27% | nt | -3%
C=CCC1(C(C)CCC)C(=O)N=C(S)NC1=O (configuration not stated) | nt | -1% | nt | nt | nt | -3%
O=C(c1ccco1)N1CCC2(CC1)CN(Cc1ccncc1)C2 | nt | -2% | nt | nt | nt | 4%
O=C(C(=O)N1CCOCC1)c1cn(Cc2ccccc2F)c2ccccc12 | -5% | 1% | -3% | 0% | -12% | -23%
CC(c1nc2ccccc2c(=O)[nH]1)N(C)CCOc1ccc(Cl)cc1 (configuration not stated) | 0% | 18µM* | 0% | -13% | 6% | 21µM*
COc1ccc(N/N=C/c2c(O)n(-c3ccc(C)c(C)c3)c(=O)[nH]c2=O)cc1 | -10% | 29µM* | ? | -7% | ? | ?
